Test results reported in PubChem BioAssay AID602393 (Broad Institute, 2012).
About 7,000 (2%) of roughly 350,000 compounds were called active. Rule as the data show it: active = activation above about 40%; inconclusive = no clear call, values can overlap the other calls; inactive = below that. This excerpt belongs to a sample that is enriched for actives.

Assay: raisers of Bmi1 knock-in reporter signal – mouse ES cells, Bmi1 luciferase knock-in, single point, esBAF inhibitor project, primary screen (AID 602393);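 also: 0% = median of the plate's neutral control wells and 100% = double that signal; a rise in the Bmi1 reporter signal indicates esBAF inhibition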
Conditions: 24 h, at 12.5 µM, active compounds read high, 100% = twice the neutral-well signal

Row | Compound | reporter increase
1 | C[C@@H]1CN([C@H](C)CO)C(=O)c2cc(-c3ccc(F)cc3)cnc2O[C@@H]1CN(C)C(=O)C1CCC1 | -5.57% (inactive)
2 | COc1cccc(C#Cc2cnc3c(c2)C(=O)N([C@@H](C)CO)C[C@H](C)[C@H](CN(C)CC2CC2)O3)c1 | -5.64% (inactive)
3 | Cc1ccc(CNC(=O)CCNC(=O)Cn2ccc3ccccc3c2=O)cc1 | -7.21% (inactive)
4 | CCOc1ccc(C(=O)Nc2c3c(nn2-c2ccccc2)CS(=O)(=O)C3)cc1 | -0.973% (inactive)
5 | COc1ccc(NC(=O)Nc2ccc3c(c2)C(=O)N([C@H](C)CO)C[C@H](C)[C@@H](CN(C)C(=O)Nc2ccc(OC)cc2)OCCCC[C@H](C)O3)cc1 | 3.33% (inactive)
6 | CCCNC(=S)N1CCC(NC(=O)c2ccc(OC)cc2)CC1 | 4.39% (inactive)
7 | Nc1cc(N)nc(SCc2cccc(F)c2)n1 | 65% (active)
8 | CN1C(=O)c2cc(NC(=O)C3CCCCC3)ccc2OC[C@H]2O[C@@H](CC(=O)NC3CCCC3)CC[C@@H]21 | 0.376% (inactive)
9 | CC(=O)c1cccc(NC(=O)Nc2ccc(C)cc2)c1 | 42.2% (active)
10 | C=CCSc1nnc(N2C(=O)C(O)=C(C(=O)c3ccco3)C2c2ccc(F)cc2)s1 (stereo unspecified) | 10.6% (inactive)
11 | CC(C)NC(=O)N(C)C[C@H]1Oc2ncc(C#CC3CC3)cc2C(=O)N([C@H](C)CO)C[C@@H]1C | -3.17% (inactive)
12 | COc1ccc(NC(=O)N(C)C[C@@H]2Oc3ccc(NC(=O)CCN4CCOCC4)cc3C(=O)N([C@@H](C)CO)C[C@H]2C)cc1 | 2.67% (inactive)
13 | O=C(Nc1ccc(N2CCOCC2)cc1)c1ccc2c(c1)OCO2 | 39.9% (inactive)
14 | Cc1nonc1C(=O)N/N=C/c1ccc(O)cc1 | 50.7% (active)
15 | COc1ccc2c(CC(=O)Nc3nnc(C4CC4)s3)coc2c1 | 4.79% (inactive)
16 | Cc1ccnc(NC(=O)c2ccoc2C)c1 | 25.4% (inactive)
17 | Cc1ccn2c(=O)nc(SCC(=O)NCc3ccc(F)cc3)nc2c1 | -3.54% (inactive)
18 | CCC(=O)N1C[C@@H](C)[C@H](OC)CN(C)C(=O)c2ccc(NC(=O)Nc3ccccc3)cc2OC[C@@H]1C | -0.74% (inactive)
19 | C[C@@H]1CN([C@H](C)CO)C(=O)c2c(c3ccccc3n2C)-c2ccccc2CO[C@H]1CN(C)C(=O)c1ccncc1 | 1.87% (inactive)
20 | C/C=C/c1ccc([C@@H]2[C@@H](CN(C)C(C)=O)N(C(=O)C3CC3)[C@H]2CO)cc1 | -1.72% (inactive)
21 | COc1ccccc1CNC(=O)COC(=O)c1sc(C)nc1C | 6.65% (inactive)
22 | COc1ccc(-c2noc(CCC(=O)N3CCN(c4cccc(C)c4)CC3)n2)cc1 | -6.31% (inactive)
23 | COc1ccccc1-c1cc(C(=O)N2CCCCC2)no1 | 52.4% (active)
24 | O=C(NCCC1CCCCN1S(=O)(=O)c1ccccc1)C(=O)NCC1CCCO1 (stereo unspecified) | -3.85% (inactive)
25 | COC(=O)CCc1sc(Nc2ccc(Br)cc2)nc1-c1ccc(OC)cc1 | 3.71% (inactive)
26 | O=C(Cc1ccccn1)N1[C@@H]2CNc3ccccc3[C@@H]2[C@@H]1CO | -1.83% (inactive)

Row | Compound | reporter increase
27 | C=CCn1nc(C(=O)OCC)cc1-c1sc(NC(=O)c2ccccc2)nc1C | 4.24% (inactive)
28 | COc1ccc(C(=O)NC(=S)NNC(=O)CCc2ccccc2)cc1 | 50.7% (active)
29 | COc1cc(Cl)ccc1OCc1cc(C(=O)N2CC[C@@H]3CCCC[C@H]3C2)no1 | 52.6% (active)
30 | C[C@@H]1CCCCO[C@H](CN(C)S(C)(=O)=O)[C@@H](C)CN([C@H](C)CO)C(=O)c2cc(NC(=O)Nc3ccc4c(c3)OCO4)ccc2O1 | 6.3% (inactive)
31 | CC(C)Sc1ncnc2c1cnn2-c1ccccc1 | 19% (inactive)
32 | Cc1ccc(-c2noc(CC(c3ccccc3)c3ccccc3)n2)cc1 | 0.61% (inactive)
33 | O=C(c1cc(COc2c(F)cccc2F)on1)N1CCSCC1 | 53.1% (active)
34 | N=c1c2c(-c3ccccc3)c(-c3ccccc3)n(Cc3ccccc3)c2ncn1CCCO | -11.6% (inactive)
35 | Cn1cnc(CCNC(=O)C[C@@H]2CC[C@@H]3[C@H](COC[C@@H](O)CN3C(=O)Nc3ccccc3)O2)c1 | -3.44% (inactive)
36 | CCCN(C)C[C@H]1OCCCC[C@@H](C)Oc2ccc(NC(=O)CCC(F)(F)F)cc2C(=O)N([C@H](C)CO)C[C@H]1C | 3.13% (inactive)
37 | CCOc1cccc(C(=O)Nc2nnc(-c3cccs3)s2)c1 | 50% (active)
38 | CCn1c(SCC(=O)N(C)C2CCS(=O)(=O)C2)nnc1-c1cccs1 (stereo unspecified) | -1.83% (inactive)
39 | O=C(C[C@H]1C=C[C@H](NC(=O)C2CCOCC2)[C@@H](CO)O1)NCC1CC1 | -1.58% (inactive)
40 | COc1cc(-n2c(C)nc3cc(C(=O)NCc4ccco4)ccc32)cc(OC)c1OC | -1.78% (inactive)
41 | CCCNC(=O)Nc1ccc2c(c1)OC[C@@H](C)N(CC1CCCC1)C[C@@H](C)[C@H](OC)CN(C)C2=O | 6.43% (inactive)
42 | C[C@H](O)C#Cc1cnc2c(c1)C(=O)N([C@@H](C)CO)C[C@@H](C)[C@@H](CN(C)C(=O)Cc1ccccn1)O2 | -2.01% (inactive)
43 | CCCNC(=O)N1[C@H](CO)[C@H]2c3ccccc3N(C(=O)Nc3cccc(Cl)c3)C[C@H]21 | -0.3% (inactive)
44 | COc1ccc(NC(=O)Nc2ccc3c(c2)CC(=O)N([C@@H](C)CO)C[C@@H](C)[C@H](CN(C)C(=O)NC2CCCCC2)O3)cc1 | 3.44% (inactive)
45 | CNS(=O)(=O)c1ccc(NC(=O)Nc2ccc3c(c2)OCO3)cc1 | 52.5% (active)
46 | COCC(=O)N(C)C[C@H]1Oc2ncc(-c3cccc(OC)c3)cc2C(=O)N([C@H](C)CO)C[C@H]1C | -0.645% (inactive)
47 | COc1ccc(S(=O)(=O)N(C)C[C@@H]2OCCCC[C@H](C)Oc3ccc(NC(=O)Nc4ccccc4)cc3C(=O)N([C@H](C)CO)C[C@H]2C)cc1 | 6.53% (inactive)
48 | COc1ccc(/C(N)=N/OC(=O)CCCc2ccccc2)cc1 | 22.2% (inactive)
49 | Cc1noc(C)c1NC(=O)Nc1ccc2c(c1)C(=O)N([C@@H](C)CO)C[C@@H](C)[C@H](CN(C)C(=O)Nc1ccc(C(F)(F)F)cc1)OCCCC[C@@H](C)O2 | 11% (inactive)
50 | CC(C)(c1ccccc1)c1ccc(OCCN2CCCC2)cc1 | -18.8% (inactive)
51 | CN(C)c1ccc(/C=C2\NC(=S)N(Cc3ccccc3)C2=O)cc1 | 42.2% (active)
